Potency and activity change, negative = cytotoxicity data for 14 compounds are collected here from PubChem BioAssay (NCATS).

Assay in all cases: Primary qHTS to identify gynecologic anti-cancer compounds using libraries of approved drugs and bioactive compounds (AID 1345084); note: nearly all actives have a fitted effect of over 55% in size
In general terms: Quantitative high-throughput screening tests each substance at several concentrations.

One test deals with C33A. As to conditions: Gynecologic cancer cell panel viability, ATPlite luminescence, 48 h; series mostly up to 57.5 µM. In short, it runs like this: (§1)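 Cytotoxicity screen measuring ATP content by luciferase luminescence. Each compound is applied at five concentrations for 48 h at 37 C with 5% CO2.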
For orientation: Cellular ATP, detected with luciferase, serves as a proxy for viable cell number.

The subject of a further test is CASKI. The conditions noted are these: Gynecologic cancer cell panel viability, ATPlite luminescence, 48 h; series mostly up to 57.5 µM. The essentials: as §1
A further test deals with Es-2. The conditions noted are these: Gynecologic cancer cell panel viability, ATPlite luminescence, 48 h; series mostly up to 57.5 µM. In short, it runs like this: as §1
In a further test the test system is HeLa. As to conditions: Gynecologic cancer cell panel viability, ATPlite luminescence, 48 h; series mostly up to 57.5 µM. In short, it runs like this:
as §1

The test system of a further test is Hek293T. As to conditions: Gynecologic cancer cell panel viability, ATPlite luminescence, 48 h, control line for the selectivity index; series mostly up to 57.5 µM. The essentials: as §1
The subject of a further test is JEG-3. As to conditions: Gynecologic cancer cell panel viability, ATPlite luminescence, 48 h; series mostly up to 57.5 µM. The essentials: as §1
A further test relates to OV90. As to conditions: Gynecologic cancer cell panel viability, ATPlite luminescence, 48 h; series mostly up to 57.5 µM. In short, it runs like this:
as §1

A further test relates to PA-1. As to conditions: Gynecologic cancer cell panel viability, ATPlite luminescence, 48 h; series mostly up to 57.5 µM. The essentials: as §1
The test system of the next test is SKOV3. As to conditions: Gynecologic cancer cell panel viability, ATPlite luminescence, 48 h; series mostly up to 57.5 µM. In short, it runs like this: as §1
Another test relates to Tov-21-G. As to conditions: Gynecologic cancer cell panel viability, ATPlite luminescence, 48 h; series mostly up to 57.5 µM. The essentials:
as §1

In the next test the test system is Tov112D. As to conditions: Gynecologic cancer cell panel viability, ATPlite luminescence, 48 h; series mostly up to 57.5 µM. In short, it runs like this: as §1

Structures are written as SMILES. Results filed as inconclusive are left out. Values without a mark were called inactive. The source made the active and inactive calls. Calls come from the whole dose curve; as a rule, active = well fitted cell-killing curve with a large enough effect; inconclusive = small, poorly fitted or top-dose-only effect, or effect the other way; inactive = flat fitted curve, though single readings scatter.
% is set by controls: 0 for no effect and ±100 for the full control effect; potency is the fitted concentration of half-maximal effect.

In the case of `Cc1ccc(-c2c(C(=O)CF)n(CCCO)c3ncnc(N)c23)cc1`, the Potency entry with C33A, in the test with CASKI, in the test with Es-2, with HeLa, with Hek293T and in the test with JEG-3 was “inactive” in each case. The Potency result with OV90, in the test with PA-1, in the test with SKOV3, with Tov-21-G and in the test with Tov112D was “inactive” each time.

With `C=C1C(OC2OCC(O)C(O)C2O)CC2C(C)(C)C(O)CCC2(C)C1CC/C(C)=C\CO` (stereo not drawn), the Potency result in the test on C33A, in the test on CASKI, in the test on Es-2, with HeLa, in the test with Hek293T and in the test on JEG-3 was “inactive” each time. Further, the Potency entry in the test with OV90, with PA-1, in the test with SKOV3, in the test on Tov-21-G and in the test on Tov112D was “inactive” each time.

Take `O=C1NC(=O)C(c2cn(-c3ccccc3)nc2-c2ccc(F)cc2)N1` (stereo not drawn): the Potency entry in the test with C33A, with CASKI, with Es-2, with HeLa, in the test on Hek293T and with JEG-3 was “inactive” in each case. In addition, the Potency result in the test with OV90, with PA-1, in the test with SKOV3, with Tov-21-G and with Tov112D was “inactive” throughout.

As for `CC1C(=O)OCC2=CCN3CCC(OC(=O)C(C)(O)C1(C)O)C23` (stereo not drawn), the Potency result with C33A, in the test with CASKI, with Es-2, with HeLa, in the test with Hek293T and in the test on JEG-3 was “inactive” each time. The Potency entry in the test with OV90, in the test with PA-1, with SKOV3, with Tov-21-G and in the test with Tov112D was “inactive” throughout.

For `CCOC(=O)C(CCc1ccccc1)NC1CSC(c2cccs2)CN(CC(=O)O)C1=O` (stereo not drawn), the Potency entry in the test on C33A, in the test with CASKI, in the test on Es-2, in the test on HeLa, in the test with Hek293T and in the test with JEG-3 was “inactive” in each case. Moreover, the Potency result in the test on OV90, with PA-1, with SKOV3, in the test with Tov-21-G and in the test with Tov112D was “inactive” throughout.

Turning to `Cc1cccc(C)c1-n1c(=O)c2cnc(Nc3ccc(N4CCN(C)CC4)cc3)nc2n2c3ccccc3nc12`, the Potency was 2.82 µM (active) in the test with C33A; 14.1 µM (active) in the test on CASKI; 3.55 µM (active) in the test with Es-2; 6.31 µM (active) with HeLa; 3.55 µM (active) in the test with Hek293T; 12.6 µM (active) in the test with JEG-3. Besides, the Potency with OV90 is 12.6 µM (active); in the test with PA-1 it was 7.94 µM (active); in the test with Tov-21-G, 0.398 µM (active); with Tov112D it was 8.91 µM (active).

As for `CC(O)(CC(=O)O)CC(=O)OCc1ccc(O[C@@H]2O[C@H](CO)[C@@H](O)[C@H](O)[C@H]2O)cc1` (stereo partly drawn), the Potency entry in the test on C33A, in the test on CASKI, in the test on Es-2, in the test with HeLa, in the test with Hek293T and with JEG-3 was “inactive” in each case. Besides, the Potency entry in the test on OV90, with PA-1, in the test with SKOV3, with Tov-21-G and with Tov112D was “inactive” each time.

As for `CNC(C)C(=O)NC(C(=O)N1CCCC1c1nc(C(=O)c2ccc(F)cc2)cs1)C1CCCCC1` (stereo not drawn), the Potency result in the test with C33A, with CASKI, in the test with Es-2, in the test on HeLa, in the test with Hek293T and in the test with JEG-3 was “inactive” throughout. The Potency entry with OV90, with PA-1 and with Tov112D was “inactive” in each case.

Take `C[C@@H]1O[C@@H](O[C@H]2[C@@H]3C=CO[C@@H](O[C@@H]4O[C@H](CO)[C@@H](O)[C@H](O)[C@H]4O)[C@@H]3[C@@]3(CO)O[C@@H]23)[C@H](OC(=O)/C=C/c2ccccc2)[C@H](O)[C@H]1O`: the Potency entry with C33A, in the test with CASKI, with Es-2, in the test on HeLa, with Hek293T and in the test on JEG-3 was “inactive” each time. The Potency result in the test with OV90, in the test on PA-1, with Tov-21-G and in the test with Tov112D was “inactive” in each case.

In the case of `C[S+](CC[C@H](N)C(=O)[O-])C[C@H]1O[C@@H](n2cnc3c(N)ncnc32)[C@H](O)[C@@H]1O` (stereo partly drawn), the Potency entry with C33A, in the test with CASKI, in the test with Es-2, in the test with HeLa, with Hek293T and in the test on JEG-3 was “inactive” each time. Besides, the Potency result with OV90, in the test with PA-1, in the test on SKOV3, with Tov-21-G and with Tov112D was “inactive” throughout.

Turning to `Cc1cc(NC(=O)Nc2ccc(F)c(F)c2)n(-c2ccccc2)n1`, the Potency result with C33A, in the test on CASKI, in the test with Es-2, with HeLa, with Hek293T and with JEG-3 was “inactive” throughout. Moreover, the Potency result in the test on OV90, with PA-1, in the test with Tov-21-G and in the test on Tov112D was “inactive” throughout.

Consider `COc1c(Nc2ncc(Cl)c(N[C@H]3[C@@H](C(N)=O)[C@@H]4C=C[C@H]3C4)n2)ccc2c1CC[C@@H](N1CCOCC1)CC2`, for which the Potency entry in the test on C33A, with CASKI, in the test on Es-2, in the test on HeLa, in the test on Hek293T and with JEG-3 was “inactive” each time. The Potency entry with OV90, in the test with PA-1, with Tov-21-G and in the test on Tov112D was “inactive” each time.

`CO/N=C(/C(=O)N[C@@H]1C(=O)N2C(C(=O)O)=C(Cn3ccc(=N)n3CCO)CS[C@H]12)c1csc(N)n1`: the Potency result in the test with C33A, with CASKI, in the test with Es-2, in the test with HeLa, in the test on Hek293T and in the test on JEG-3 was “inactive” in each case. The Potency result with OV90, in the test with PA-1, in the test on SKOV3, with Tov-21-G and in the test with Tov112D was “inactive” each time.

As for `CC1(C)CC[C@]2(C(=O)O[C@@H]3O[C@H](CO)[C@@H](O)[C@H](O)[C@H]3O)CC[C@]3(C)C(=CCC4[C@@]5(C)CC[C@H](O[C@@H]6O[C@H](C(=O)O)[C@@H](O)[C@H](O)[C@H]6O)C(C)(C)C5CC[C@]43C)C2C1` (stereo partly drawn), the activity change, negative = cytotoxicity was 3.23% [at 11.6 µM] in the test with C33A; -0.46% [at 11.6 µM] in the test on CASKI; 6.53% [at 11.6 µM] with Es-2; 7.58% [at 11.6 µM] in the test on HeLa; 5.45% [at 11.6 µM] with Hek293T; 7.56% [at 11.6 µM] in the test on JEG-3. Further, the activity change, negative = cytotoxicity with OV90 was -4.22% [at 11.6 µM]; in the test on PA-1, 9.38% [at 11.6 µM]; with SKOV3 it was 0% [at 11.6 µM]; with Tov-21-G, 5.62% [at 11.6 µM]; in the test on Tov112D it was 11.2% [at 11.6 µM].
